About 4,300 (8.3%) of roughly 52,000 compounds were called active. Rule as the data show it: active = survival mostly below about 52% (no sharp cut-off); inactive = mostly above about 56%. The entries come from a sample that favours actives as a whole.
Test system: DeltatarO mutant
Assay: S. aureus survival, RN4220 and DeltatarO strains – OD600, teichoic acid synthesis inhibitors, primary screen (AID 463173)
Conditions: S. aureus RN4220 wild type/DeltatarO growth, OD600, 18 h, stronger effect = lower value, screened at 18.75 µg/mL (by protocol)

SMILES | survival
O=C(CCCn1c(=O)c2cccn2c2ccccc21)NCCc1ccc(Cl)cc1 | 32% (active)
Cc1c(Cl)cccc1NC(=O)Cn1nnc2sc3c(c2c1=O)CCCC3 | 75% (inactive)
CC(C)c1ccccc1NC(=O)CN1C(=O)c2cccc3cccc1c23 | 40% (active)
COc1cccc(C(=O)NC2=NC(c3ccccc3F)CC(=O)N2)c1 (centres undefined) | 75% (inactive)
Cc1cc(C)cc(NC2=CC(c3cccc(F)c3)N(c3cc(C)cc(C)c3)C2=O)c1 (centres undefined) | 87% (inactive)
Cc1ccc(-c2nc3ccc(Cl)cn3c2Nc2ccc3c(c2)OCCO3)s1 | 107% (inactive)
COc1ccc(C2=C(Nc3ccc(C)c(C)c3)c3ccccc3C2=O)cc1 | 93% (inactive)
CC1=C(C)NC(=S)SC1 | 101% (inactive)
COc1ccccc1NC(=O)CCn1cnc2ccccc2c1=O | 92% (inactive)
Cc1ccccc1-c1nn2c(=O)cc(CN3CCN(C(=O)c4ccccc4Br)CC3)nc2s1 | 116% (inactive)
O=C(c1ccc(CSc2nc3ccncc3n2Cc2ccccc2)cc1)N1CCCCCC1 | 70% (inactive)
CCN1/C(=C\C(=O)C2CC2)Sc2ccccc21 | 81% (inactive)
CC1CCCN(c2csc3ccccc3c2=O)C1 (centres undefined) | 69% (inactive)
COc1cccc([C@H]2Nc3ccc(S(=O)(=O)Nc4cc(C)ccc4C)cc3[C@H]3C=CC[C@H]32)c1 | 52% (inactive)
Cc1ccc(NCc2cc3cc4c(cc3n(CC(=O)Nc3ccc(C)cc3)c2=O)OCCO4)cc1 | 32% (active)
Cc1nccn1S(=O)(=O)c1ccc(Cl)cc1Cl | 67% (inactive)
COc1ccccc1CNC(=O)c1cc2c(s1)-c1ccc(Cl)cc1SC2 | 79% (inactive)
C=Cc1ccc(CN2C(=O)N(c3ccc(C)c(C)c3)S(=O)(=O)c3ccccc32)cc1 | 84% (inactive)
Cc1nnc(NC(=O)c2nc(S(=O)(=O)Cc3ccccc3)ncc2Cl)s1 | 48% (active)
CCn1nc(-c2ccccc2)c(-c2ccccc2)c(C(=O)Nc2ccc(S(N)(=O)=O)cc2)c1=O | 66% (inactive)
O=C(Nc1nnc(S(=O)(=O)N2CCOCC2)s1)c1cccc(F)c1 | 80% (inactive)
CC(C)(C)c1ccc(OCC(=O)Nc2ccc(C(=O)OC3CCCCC3)cc2)cc1 | 71% (inactive)
CCOc1ccc(CN2C(=O)c3ccccc3Sc3ccc(C(=O)NCCc4ccccc4)cc32)cc1 | 58% (inactive)
CCOC(=O)c1[nH]c(C)c(CCC(=O)Nc2ccc(C(C)=O)cc2)c1C | 72% (inactive)
